Shown is part of a subset that was picked to be rich in hits.
Pf Dd2 growth: blocks in vitro growth of P. falciparum Dd2. P. falciparum Dd2 growth, SYBR Green, 72 h. Potency, µM (top dose mostly 28.9 µM), actives largely listed as inhibitors. 4.3% of 120,000 active. AID 1347417; active = well fitted inhibition curve with a large enough effect; also: nearly all actives have a fitted effect of over 65% in size
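Infected erythrocytes (Dd2, 0.3% parasitemia, 2.5% hematocrit final) are added to compound in RPMI-1640/Albumax II medium, grown 72 h at 37C in low oxygen, then lysed with saponin/Triton-X containing SYBR Green and read by fluorescence.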
Each line names hits and unclear results; the compound was inactive in the other large screens.

O=C(CN1CCNCC1)NCc1nc(-c2cccc(F)c2)c(-c2ccccn2)[nH]1	none
COc1ccc(CCC(=O)N2CCCCCC2c2nnc(-c3ccccc3)o2)cc1 (configuration not stated)	none
Cc1ncc2n1C(=O)N(C1CCN(Cc3cccnc3)CC1)C2	none
COc1ccc(C2Cn3nnc(C(=O)N4CCN(C(=O)Cc5cccc(F)c5)CC4)c3CO2)cc1 (configuration not stated)	none
CN1C(=O)[C@@H]2C[C@@H](O)CN2C2(CN(Cc3cccc(F)c3)C2)C1=O	none
Cn1c(C(=O)N2CCC(C(=O)NCCc3ccc(S(N)(=O)=O)cc3)CC2)cc2sccc21	none
Cc1nnc(N2CCC(C(=O)NC3CCCCC3)CC2)c2nn(-c3ccccc3)c(C)c12	none
COc1ccc(NC(=O)c2c(NCc3cccc(F)c3)sc3c2CCCC3)c(OC)c1	Pf Dd2 growth 8.9µM
Cc1ccccc1CN1CCc2nc(N3CCN(c4ncccn4)CC3)ncc2C1	Pf Dd2 growth 8.9µM
COc1cccc(C(=O)N2CCC(n3cc(-c4nc(C)no4)nn3)CC2)c1	none
CCOC(=O)c1cnc2c(ccc3ccccc32)c1Nc1ccccc1O	Pf Dd2 growth 11.2µM
COCCCN1C(=O)CC(CC(=O)N2CCC(C(O)c3ccccc3)CC2)(c2ccccc2C)C1=O (configuration not stated)	none
CN(CC1CCOC1)C(=O)NCc1cccc(F)c1 (configuration not stated)	none
O=C1NCN(Cc2ccc(Cl)cc2)C12CCN(Cc1cccc(C(F)(F)F)c1)CC2	none
Cc1cccc(NC(=O)CC2Nc3cccc4cccc(c34)NC2=O)c1 (configuration not stated)	none
CC(C)c1noc(-c2cn(C3CCCN(C(=O)c4cccc(N(C)C)c4)C3)nn2)n1 (configuration not stated)	none
COc1ccc(NC(=O)c2ccco2)cc1NC(=O)c1c(OC)cccc1OC	none
CC(C)N1CCN(C(=O)CCC[C@@H]2[C@H]3CCCN4CCC[C@@H](CN2Cc2ccccc2)[C@@H]34)CC1	Pf Dd2 growth 3.98µM
O=C1CC2CCN(Cc3ccc(F)cc3)CC2CCN1 (configuration not stated)	none
Cc1cc(C)c2oc(-c3cccc(NC(=O)c4ccc(Br)o4)c3)nc2c1	none
O=C(c1ccc(N2CC[C@H](O)C2)nc1)N1CCC(Oc2cccnc2)CC1	none
Cc1nonc1CC(=O)N1CCCC(c2nnc(Cn3cccn3)n2C)C1 (configuration not stated)	none
